An excerpt weighted towards active compounds, which were near 21% of everything screened.
NS1 inh = inhibitors of influenza NS1 protein function; Potency, µM (highest dose often 46.1 µM), without a hit: at the highest dose activity, positive = more growth; 270,000 tested, 0.4% active; calls by dose curve; also: potency is read from the fitted curve at half-maximal effect; actives are rising curves; nearly all actives have a fitted effect of over 50% in size
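Compounds were scored for reversing the slow growth caused by influenza A NS1 in S. cerevisiae, measured by optical density at 600 nm. Assay medium contained 2% galactose at pH 6.0; NS1-free yeast of the same strain were the positive control.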
Pf growth 48h = P. falciparum growth inhibition at 48 hours (one generation); AID 504832; Potency, µM (series often up to 28.7 µM), inactives show at the highest dose activity change, negative = inhibition, actives largely listed as inhibitors; 310,000 tested, 5.9% active; P. falciparum luciferase growth in erythrocytes, 48 h; also: potency is read from the fitted curve at half-maximal effect; % is scaled to controls: 0 for no effect and ±100 for the full control effect
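Luciferase-expressing parasites in RBCs, 2% Hct / 0.1% parasitemia final; RPMI 1640 + 0.5% Albumax; 37 C, 5% CO2, one generation; luminescence read-out, lower signal = inhibition.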
Pf growth 96h = P. falciparum growth inhibition at 96 hours; Potency, µM (highest dose often 28.7 µM), inactives show at the top dose activity change, negative = inhibition, most hits filed as inhibitors; P. falciparum luciferase reporter growth, 96 h; 320,000 tested, 6.9% active; also: potency is read from the fitted curve at half-maximal effect; % is scaled to controls: 0 for no effect and ±100 for the full control effect
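Cell-based qHTS: luciferase-tagged P. falciparum in erythrocytes (2% hematocrit, 0.05% parasitemia final) incubated with compounds for 96 hours, 37 C, 5% CO2; luciferase detection reagent then added and luminescence measured.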
Giardia FBPA inh = inhibitors of Giardia lamblia fructose-1,6-bisphosphate aldolase; A8B2U2; purified Giardia FBPA; Potency, µM (titrated, usually from 59.6 µM), without a hit: at the top dose activity, negative = inhibition, actives largely listed as inhibitors; 290,000 tested, 0.71% active; also: potency is read from the fitted curve at half-maximal effect; % is scaled to controls: 0 for no effect and ±100 for the full control effect; nearly all actives have a fitted effect of over 55% in size
Target sequence (A8B2U2 whole entry, looked up): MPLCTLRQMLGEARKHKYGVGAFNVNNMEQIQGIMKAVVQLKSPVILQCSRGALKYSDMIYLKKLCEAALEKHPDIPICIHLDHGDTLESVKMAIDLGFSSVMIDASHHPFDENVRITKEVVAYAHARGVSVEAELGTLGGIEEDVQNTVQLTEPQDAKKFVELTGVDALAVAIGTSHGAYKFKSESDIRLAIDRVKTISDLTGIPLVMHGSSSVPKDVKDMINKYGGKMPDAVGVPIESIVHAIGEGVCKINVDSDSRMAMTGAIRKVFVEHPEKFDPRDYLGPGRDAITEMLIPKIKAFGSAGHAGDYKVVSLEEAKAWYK
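40 nM FBPA preincubated 10 min at RT with compound (up to 57.5 uM final), then substrate plus GAPDH/TPI/NAD/arsenate coupling and diaphorase/resazurin added. Fluorescence read after 20 min at RT, 525/598 nm.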
Shiga inhibitor = blocks Shiga toxin action in Vero cells | 290,000 tested, 9.2% active | inhibition, % at 38.7 µM | AID 2315 | Vero cells, Shiga toxin protein synthesis inhibition reporter; in the data active = inhibition mostly above about 28%, no sharp cut-off; inactive = mostly below about 43%; also: 0% is about no effect
CHX counter = affects cycloheximide protein synthesis inhibition readout, counter-screen; cell reporter, cycloheximide protein synthesis inhibition counterscreen; max response, %; 300,000 tested, 12% active; in the data active = max response mostly above about 13%, no sharp cut-off; inactive = mostly below about 14%; also: read at 38.3 µM for the half of the compounds with a filed dose; 0% is about no effect
An asterisk follows results filed as active; ? = inconclusive; . = no result shown; [ ] = dose if it differs, or a comment. Unless noted, calls follow the shape of the dose curve; as a rule, active = well fitted curve in the direction sought with a large enough effect; inconclusive = small, poorly fitted or top-dose-only effect, or another doubt; inactive = no such curve, though single readings can be large; an effect the other way counts as inactive or inconclusive.

SMILES	NS1 inh	Pf growth 48h	Pf growth 96h	Giardia FBPA inh	Shiga inhibitor	CHX counter
Cc1cccc(Nc2ncnc3nc[nH]c23)c1C	-2.0%	14.5%	2.7%	-15.4%	29.8	5.9
Cc1c(/C=N/NC(=O)c2ccc3c(c2)OCO3)cnn1C	-0.9%	1.9%	8.8%	-0.6%	31.5	10.6
CC(C)(C)c1ccc(OCC(=O)N2CCCCCC2)c(Br)c1	-42.2%	-64.2%	?	-4.2%	120.0*	42.6*
COc1ccc2[nH]c3c(c2c1)CCn1c-3nc2ccccc2c1=O	0.9%	284.3%	?	2.7%	97.4*	37.6*
COc1cccc(-c2cc(C(=O)NCC3CCCO3)c3cc(C)cc(C)c3n2)c1 (stereo unspecified)	-2.2%	?	?	4.4%	14.5	11.8*
Nc1nc(N)c(N=Nc2ccc(C(=O)O)c(O)c2)c(N)n1	-3.8%	.	.	.	.	.
Cc1ccccc1-n1c(SCC(=O)c2cc(C)n(C)c2C)nnc1-c1cccnc1	15.8%	.	?	-6.7%	-7.7	5.3
CC(=O)Nc1ccc(Oc2ccc3nc(C)[nH]c3c2)cc1	2.1%	.	16.0%	-0.2%	-2.7	-1.5
CCCCOC(=O)c1ccc(NC(C)=O)cc1	-15.9%	49.5%	?	2.7%	51.9*	13.4
COc1ccc(/C=C(\NC(=O)c2ccccc2)C(=O)NCCN2CCOCC2)cc1	6.3%	17.8%	-5.1%	7.8%	-4.0	10.2
COc1ccc(CC(=O)Nc2ccccc2C(=O)N2CCCC2)cc1	7.1%	19.3%	9.9%	4.4%	6.7	-1.8
CCCCCCCC[n+]1cccc(C(=O)N(CC)CC)c1	9.7%	?	8.28µM*	-0.4%	-6.4	-0.5
COc1ccc(OC)c(/C=C/C(=O)c2ccc(Cl)cc2)c1	-14.1%	-14.8%	-3.6%	-8.4%	22.6	12.8
CN1CCc2c(sc(NC(=O)C3CCCCC3)c2C(N)=O)C1	-0.9%	8.0%	-7.2%	?	13.8	-1.3
COc1ccc(S(=O)(=O)NCC(c2ccco2)N2CCc3ccccc3C2)cc1 (stereo unspecified)	.	-1.3%	5.6%	.	.	.
CCOc1ccc(CNC(=O)NS(=O)(=O)c2ccc(OC)cc2)cc1	-7.5%	15.2%	2.94µM*	11.0%	-12.8	-3.4
Cc1occc1C(=O)N/N=C/c1cnn(C)c1C	19.9%	99.3%	10.0%	-1.1%	62.3*	32.7*
COc1ccc(NC(=O)COC(=O)C2CC(=O)N(CCc3ccc(OC)c(OC)c3)C2)cc1Cl (stereo unspecified)	.	?	15.4%	.	.	.
COc1ccc(Br)c(C(=O)OCC(=O)N2CCC(Cc3ccccc3)CC2)c1	.	13.1µM*	-6.9%	.	.	.
O=S(=O)(N/N=C/c1ccc2c(c1)OCO2)c1ccc(Br)cc1	6.6%	?	14.3%	.	-25.1	-0.9
CC1CCCCN1C(=O)COC(=O)C1CCN(S(=O)(=O)c2ccc3c(c2)OCCO3)CC1 (stereo unspecified)	.	-3.6%	1.8%	.	.	.
Cc1ccc(-c2cc(C(=O)NCc3ccccn3)c3ccccc3n2)cc1	-8.6%	?	-5.4%	-3.2%	44.8	30.1*
CN(CC(=O)Nc1cccc(F)c1)CC(=O)Nc1ccc(Cl)cc1[N+](=O)[O-]	.	14.5%	-19.4%	-2.7%	42.8	11.1
Cc1cccc(NC(=O)CSc2nc3ccccc3c(=O)n2C)c1	-40.9%	14.7µM*	?	2.2%	1.8	-1.3
O=C(Nc1ccc2c(c1)CCCN2C(=O)c1ccccc1)c1ccccc1	-15.8%	?	?	0.8%	54.1*	22.0*
SMILES	NS1 inh	Pf growth 48h	Pf growth 96h	Giardia FBPA inh	Shiga inhibitor	CHX counter
CS(=O)(=O)Nc1cccc(-c2cnc3ccccc3n2)c1	-2.9%	188.3%	236.3%	-3.2%	84.6*	36.9*
Cc1cc(C(=O)CSc2nnnn2C)c(C)n1-c1cccc(F)c1	-13.6%	91.4%	?	-20.7%	121.6*	40.1*
O=S(=O)(Cc1ccc(Cl)cc1)N1CCN(Cc2ccccc2)CC1	0.0%	38.9%	?	15.4%	5.0	-3.7
COc1ccc2nc(NC(=O)CSCC(=O)Nc3cc(C)on3)sc2c1	.	56.6%	51.6%	.	.	.
COc1ccc2nc(SCC(=O)NCc3ccccc3)[nH]c2c1	15.6%	9.7%	?	5.9%	-6.5	0.2
CCCCn1c(N)c(N(CCOC)C(=O)CCS(=O)(=O)c2ccc(Cl)cc2)c(=O)[nH]c1=O	.	-7.7%	?	.	.	.
